The results in this text go back to PubChem BioAssay.

The nature of the first experiment: small-molecule microarray binders of probe aDKK1, primary screen, biochemical, biotinylated probe, 635/667 nm fluorescence (AID 1099).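 Also: score merges 667nm spot fluorescence with signal to noise across triplicate slides; reference of the scale not given here.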 The settings on record: higher = more signal.
`CO[C@H]1O[C@H](CO)[C@@H](OC(=O)Nc2ccccc2-c2ccccc2)[C@H](OC(=O)Nc2ccc3c(c2)OCO3)[C@H]1OC(=O)Nc1ccc2c(c1)OCO2` registered a composite z-score of 0.244.
`COC(=O)[C@@]1(Cc2ccc(F)cc2)[C@H]2c3cc(C(=O)N4CCCC4)n(CCN4CNCC4=O)c3C[C@H]2CN1C(=O)c1ccccc1`: the composite z-score worked out at 0.845.
The same measure, in the same setting: under `CN(C)CCCNC(=O)[C@@H]1c2ccccc2C(=O)N(Cc2ccccc2Cl)[C@H]1c1ccc(CO)cc1` stands 0.0414.

The next experiment in a line: small-molecule microarray binders of probe aCHRDL2, primary screen, biochemical, biotinylated probe, 635/667 nm fluorescence (AID 1100). The settings on record: higher = more signal.
`COc1cc2c(cc1O)C(C)N(Cc1ccc([N+](=O)[O-])o1)CC2` (stereo not drawn): the composite z-score is 0.879.
On the same count and under the same terms, in the case of `COCCOC(=O)N1C(=O)[C@@]2(c3cc(C#Cc4ccc(OC)cc4)ccc31)[C@H](c1ccc(O)cc1)N1[C@H](c3ccccc3)[C@H](c3ccccc3)OC(=O)[C@H]1[C@@H]2C(=O)N1CCCCCCC1` it was 1.36; in that of `COc1ccc([Si](C)(C)[C@@H]2[C@@H](CC(=O)N(CCO)Cc3ccccc3)O[C@]3(C(=O)N(Cc4cccc(N5C(=O)c6cccc7cccc5c67)c4)c4ccccc43)[C@H]2C)cc1`, 0.246.
Still for that read-out and setting: under `Cc1ccc(S[C@]2(C(=O)O)CC(=O)N(Cc3ccccc3Cl)[C@@H]2c2ccc(CO)cc2I)cc1` stands -0.217.
On the same count and under the same terms, in the case of `COC(=O)C1=CC(CCCO)=CC(C2CC2)N(C)C=C1C(=O)OC` (stereo not drawn) it was 0.41.
`COCCOC(=O)N1C(=O)[C@@]2(c3cc(C#CCC(C(=O)OC)C(=O)OC)ccc31)[C@H](C(=O)N1CCc3cc(OC)c(OC)cc3C1)[C@H]1C(=O)O[C@H](c3ccccc3)[C@H](c3ccccc3)N1[C@@H]2c1ccc(OCCO)cc1` yielded a composite z-score of 0.0313.
As to `COc1ccc([Si](C)(C)[C@H]2[C@H](CCO)O[C@@]3(C(=O)N(Cc4cccc(N5C(=O)COc6ccccc65)c4)c4ccccc43)[C@@H]2C)cc1`, the composite z-score worked out at 0.122.
Still for that read-out and setting: in the case of `CN(C)CCCNC(=O)[C@@]1(C)c2ccccc2C(=O)N(Cc2ccccc2)[C@H]1c1ccc(CO)cc1` it was 0.683.
The same measure, in the same setting: under `COC(=O)c1c2oc(c1C(=O)OC)C(=O)N(Cc1ccccc1)Cc1cn(nn1)C[C@H](Cc1ccccc1)NC(=O)N[C@H](CO)CC2` stands -0.342; under `[N-]=[N+]=NCc1ccccc1[C@H]1OC(c2ccc(OCCCO)cc2)=N[C@@]1(CCS(=O)(=O)c1ccccc1)C(=O)N1CCCCC1`, 1.42.
Same read-out and setting: under `O=C(CS)NCCCCCNC(=O)[C@@H]1C[C@@H]2C(=O)N3CCC[C@H]3C(=O)N2[C@@H]1c1cccc(OCCO)c1` stands 0.468; under `COCCOC(=O)N1C(=O)[C@@]2(c3cc(C#CCCO)ccc31)[C@H](C(=O)Nc1nc3ccccc3s1)[C@H]1C(=O)O[C@H](c3ccccc3)[C@H](c3ccccc3)N1[C@@H]2c1ccccc1OCCO`, 0.411; under `C[C@@H]1NC(=O)[C@@]23C(=O)N[C@@H](Cc4ccccc4)C2[C@H](C)[C@@]2(C)O[C@H]2C3/C=C/C/C=C\CNC(=O)[C@@H]2CCCN2C1=O` (stereo partly drawn), -0.339.
Compound `CCC[C@@H]1C[C@@]1(CCC)[C@@H](NC(=O)OCc1ccccc1)c1ccc(-c2ccccc2)cc1` showed a composite z-score of 0.565.
`CC[C@H]1C2=C3C(CC[C@H]4C(OCc5ccc(F)cc5C(F)(F)F)OC[C@](C)([C@@H]34)N(C(=O)OC(C)(C)C)C2)C(COC)C1COC` (stereo partly drawn) yielded a composite z-score of 0.475.
On the same count and under the same terms, in the case of `CC(C)(C)OC(=O)CC[C@@]1(C(=O)NCc2ccccc2)N=C(c2ccc(OCCCO)cc2)O[C@@H]1c1ccccc1N=[N+]=[N-]` it was 1.29; in that of `CCC(CC)C(O)C1C=CC2C(=O)N(c3ccccc3)C(=O)C2N1Nc1ccc(C(C)C)cc1` (stereo not drawn), 0.948.
On the same count and under the same terms, in the case of `C[C@H]1NC(=O)[C@@]23C(=O)N[C@@H](Cc4ccccc4)C2[C@H](C)[C@@]2(C)O[C@H]2C3/C=C/C/C=C\CNC(=O)[C@H](Cc2ccccc2)NC1=O` (stereo partly drawn) it was -0.427; in that of `COCCOC(=O)N1C(=O)[C@@]2(c3cc(C#CC4=CCCCC4)ccc31)[C@H](C(N)=O)[C@H]1C(=O)O[C@H](c3ccccc3)[C@H](c3ccccc3)N1[C@@H]2c1ccccc1OCCO`, 0.367.
As for `CCOC(=O)C[C@H]1[C@H](OC(=O)c2cc3ccccc3oc2=O)[C@@H](NC(=O)c2ccc(-c3ccccc3)cc2)c2cc(OCCCO)ccc2N1C(=O)c1ccc2ccccc2n1`, the composite z-score was -0.386.
In turn, `COC(=O)[C@@]1(Cc2ccc(F)cc2)[C@H]2c3cc(C(=O)N(C)C)n(Cc4cc(F)cc5c4OCOC5)c3C[C@H]2CN1C(=O)c1ccccc1` yielded a composite z-score of 1.25.
`COC(=O)[C@@]1(Cc2ccccc2)[C@@H]2C(=CC(=O)[C@H]2CC(=O)C(=O)N(C)C)CN1C(=O)c1ccccc1`: the composite z-score was 1.17.
`CN1C(=O)C2C=CC(C(O)c3ccc(F)cc3)N(Nc3ccccc3)C2C1=O` (stereo not drawn) returned a composite z-score of 0.902.
The same measure, in the same setting: under `CCCC[C@@H]1C[C@H]1[C@@H](NC(=O)c1ccccc1)c1ccc(C(F)(F)F)cc1` stands 0.926; under `COc1ccc([Si](C)(C)[C@H]2[C@H](CCn3cc([C@H](O)c4ccccc4)nn3)O[C@@]3(C(=O)N(Cc4ccc(N5C(=O)c6cccc7cccc5c67)cc4)c4ccccc43)[C@@H]2C)cc1`, 0.538; under `C[N+](C)(C)CCCC[C@@H]1NC(=O)[C@H]2C[C@@H](C(=O)NCCCCCCN)[C@@H](c3ccc(O)cc3)N2C1=O`, 0.659.
The compound `O[C@@H](Cc1ccccc1)[C@@H](/C=C/C1CC1)N(CC#Cc1ccccc1)Cc1cccc(Cl)c1` displayed a composite z-score of 1.34.
Still for that read-out and setting: under `CCOC(=O)C[C@H]1[C@H](OC(=O)c2ccccc2-c2ccccc2)[C@@H](NC(=O)c2ccc(-c3ccccc3)cc2)c2cc(OCCCO)ccc2N1C(=O)c1ccc2ccccc2n1` stands -0.0904.
On the same count and under the same terms, in the case of `CN(C)c1ccc(C(O)C2C=CC3C(=O)N(c4ccccc4)C(=O)C3N2Nc2ccc([N+](=O)[O-])cc2)cc1` (stereo not drawn) it was 1.16; in that of `COC(=O)[C@@]1(Cc2ccc(OC)cc2)[C@H]2c3cc(C(=O)N4CCCC4)n(Cc4c(-c5ccccc5)noc4C)c3C[C@H]2CN1C(=O)c1ccccc1`, 1.12; in that of `COc1ccc(-c2nc(-c3ccccc3)c3c(c2C)CO[Si]3(C(C)C)C(C)C)cn1`, -0.505.
As to `O=C1O[C@@H](c2ccccc2)[C@@H](c2ccccc2)N2[C@@H](c3ccc(O)cc3)[C@]3(C(=O)Nc4ccc(C#CC5=CCCCC5)cc43)[C@@H](C(=O)NC[C@H](O)c3ccccc3)[C@H]12`, the composite z-score is 0.757.
Same read-out and setting: under `CO[C@H]1O[C@H](CO)[C@@H](OC(=O)Nc2ccccc2-c2ccccc2)[C@H](OC(=O)Nc2ccc3c(c2)OCO3)[C@H]1OC(=O)Nc1ccc2c(c1)OCO2` stands 0.485; under `COC(=O)[C@@]1(Cc2ccc(F)cc2)[C@H]2c3cc(C(=O)N4CCCC4)n(CCN4CNCC4=O)c3C[C@H]2CN1C(=O)c1ccccc1`, 0.82; under `CN(C)CCCNC(=O)[C@@H]1c2ccccc2C(=O)N(Cc2ccccc2Cl)[C@H]1c1ccc(CO)cc1`, 0.366.
